{"source": "PubChem BioAssay (NCI)", "note": "Values joined by “and” are separate entries in the source; they are usually repeats but may differ in a detail not shown here. Identical values can stand only once. Compounds without any hit were thinned out: in the full panel of roughly 83,000, 20% have a hit.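 48-hour exposure, single concentration, 96-well plates; percent growth endpoint where 0 means no net growth. Active: below 10.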 A number with no mark means an inactive call. Active and inactive are the calls of the source. Where a SMILES comes first, the peptide text is derived from it. [ ]: non-standard residue; d: D form. ξ: configuration not given here. ξV = CC(C)C(N)C(=O)O", "data": [{"system": "NCI-H322M lung", "experiment": "NCI-60 one-dose screen, 48 h (100 = growth as untreated, 0 = no growth, -100 = all killed)", "settings": "0.0025 µM", "description": "(§1) Growth inhibition of the NCI-H322M human Non-Small Cell Lung tumor cell line is measured as a screen for anti-cancer activity. Cells are grown in 96 well plates and exposed to the test compound for 48 hours. Compounds are tested at a single concentration, which is 10^-5 M for most compounds. The reported endpoint is percent growth (GI% or GIPRCNT), where numbers from 0 - 100% represent growth inhibition, and numbers from -100% - 0 represent cell death. For example, a value of 40 represents 60% growth inhibition. A value of 0 means no net growth occurred over the course of the experiment. A value of -40 indicates 40% of cells at the beginning of the experiment died by the end of the experiment. A value of -100 means all cells are dead at the end of the experiment.\n(§2) NCI-60 Human Tumor Cell Lines Screen was performed using the standard one-dose NCI protocol, which is described in more detail at https://dtp.cancer.gov/discovery_development/nci-60/default.htm.\n(§3) Compounds with GIPRCNT values below 10 were considered active. Activity score was based on GIPRCNT using the following formula: […]\n(§4) Score is 0 for GIPRCNT values of 100 or above, 50 for GIPRCNT values of 0, and 100 for GIPRCNT values of -100.", "units": {"growth": "%"}, "values": [{"molecule": "COc1cccc2c1C(=O)c1c(O)c3c(c(O)c1C2=O)C[C@@](O)(C(=O)CO)C[C@@H]3OC1CC(N)C(O)C(C)O1", "note": "(stereo not given in full)", "growth": 86.8}]}, {"system": "NCI-H322M lung", "experiment": "NCI-60 one-dose screen, 48 h (100 = growth as untreated, 0 = no growth, -100 = all killed)", "settings": "1 µM", "description": "as §1, §2, §3, §4", "units": {"growth": "%"}, "values": [{"molecule": "COc1cccc2c1C(=O)c1c(O)c3c(c(O)c1C2=O)C[C@@](O)(C(=O)CO)C[C@@H]3OC1CC(N)C(O)C(C)O1", "note": "(stereo not given in full)", "growth": 63.4}]}, {"system": "NCI-H322M lung", "experiment": "NCI-60 one-dose screen, 48 h (100 = growth as untreated, 0 = no growth, -100 = all killed)", "settings": "2.5 µM", "description": "as §1, §2, §3, §4", "units": {"growth": "%"}, "values": [{"molecule": "COc1cccc2c1C(=O)c1c(O)c3c(c(O)c1C2=O)C[C@@](O)(C(=O)CO)C[C@@H]3OC1CC(N)C(O)C(C)O1", "note": "(stereo not given in full)", "growth": 101}]}, {"system": "NCI-H322M lung", "experiment": "NCI-60 one-dose screen, 48 h (100 = growth as untreated, 0 = no growth, -100 = all killed)", "settings": "10 µM", "description": "as §1, §2, §3, §4", "values": [{"molecule": "Cc1cc(O)c(C(C)C)cc1Cl", "growth": "96.9%"}, {"molecule": "COC(=O)C1C(O)C(C)C(O)C(C)C=C(C)C2=C3C(=C(C)C(=O)c4c(O)c(c(C)c(OC(C)=O)c43)NC(=O)C(C)=C/C=C\\C(C)C(O)C(C)C1O)OCO2", "note": "(stereo not given)", "growth": "140%"}, {"molecule": "COc1c(O)cc2oc3cc(O)c(CC=C(C)C)c(O)c3c(=O)c2c1CC=C(C)C", "growth": "83.6%"}, {"molecule": "CC(C)C(NC(=O)CN)C(=O)O", "note": "(stereo not given) (H-Gly-[ξV]-OH)", "growth": "100% and 105%"}, {"molecule": "CS(=O)(=O)OC1CC(n2ccc(=O)[nH]c2=O)OC1COC(c1ccccc1)(c1ccccc1)c1ccccc1", "note": "(stereo not given)", "growth": "89.1%"}, {"molecule": "OCC(O)C(O)C(O)C(/C=N/Nc1ccccc1)=N/Nc1ccccc1", "note": "(stereo not given)", "growth": "68.9%"}, {"molecule": "Nc1nc(=S)c2ncn(C3OC(CO)C(O)C3O)c2[nH]1", "note": "(stereo not given)", "growth": "128% and 64.3%"}, {"molecule": "Cc1cc(NS(=O)(=O)c2ccc(N=Nc3cc(N=Nc4ccc(S(=O)(=O)Nc5cc(C)nc(C)n5)cc4)c4c(NC(=O)C(Cl)Cl)cccc4c3OC(=O)C(Cl)Cl)cc2)nc(C)n1", "note": "(tested in a mixture with another compound)", "growth": "94.9% and 87.3%"}, {"molecule": "O=C(O)COc1ccc(OCC(=O)O)cc1", "growth": "39.3%"}, {"molecule": "N=S(c1ccccc1[N+](=O)[O-])c1ccccc1[N+](=O)[O-]", "growth": "93.4%"}, {"molecule": "O=C1NC(=O)c2cc([N+](=O)[O-])ccc21", "growth": "99%"}, {"molecule": "OCC1OC(n2cnc3c(=S)nc[nH]c32)C(O)C1O", "note": "(stereo not given)", "growth": "96.5% and 62.9%"}, {"molecule": "O=[N+]([O-])C1=C(c2ccccc2)SC=C(c2ccccc2)S1", "growth": "92.4%"}, {"molecule": "O=C(Nc1ccc(C(=O)O)c(O)c1)c1ccccc1", "growth": "100% and 97.7%"}, {"molecule": "COc1cccc2c1C(=O)c1c(O)c3c(c(O)c1C2=O)C[C@@](O)(C(C)=O)C[C@@H]3OC1CC(N)C(O)C(C)O1", "note": "(stereo not given in full)", "growth": "3.64% (active)"}, {"molecule": "CCN1/C(=C/C=C/C=C/c2sc3ccccc3[n+]2CC)Sc2ccccc21", "growth": "5.13% (active)"}, {"molecule": "CSC1SCC2C(=O)N(C)C(C(C)C)C(=O)OCC(NC(=O)c3cnc4ccccc4n3)C(=O)NC(C)C(=O)N(C)C1C(=O)N(C)C(C(C)C)C(=O)OCC(NC(=O)c1cnc3ccccc3n1)C(=O)NC(C)C(=O)N2C", "note": "(stereo not given)", "growth": "9.51% (active)"}, {"molecule": "CC(=O)OCC(OC(C)=O)C(OC(C)=O)C(OC(C)=O)C(OC(C)=O)C(/C=N/Nc1ccccc1)=N/Nc1ccccc1", "note": "(stereo not given)", "growth": "65%"}, {"molecule": "CCCCCCCCCCCC[N+](C)(C)Cc1ccccc1", "growth": "87.7%"}, {"molecule": "CCC(C)(C)c1cc(O)c(C(C)(C)CC)cc1O", "growth": "45.6%"}, {"molecule": "CO[C@H](C(=O)[C@@H](O)[C@@H](C)O)[C@@H]1Cc2cc3cc(OC4CC(OC5CC(O)C(O)C(C)O5)C(O)C(C)O4)c(C)c(O)c3c(O)c2C(=O)[C@H]1OC1CC(OC2CC(OC3CC(C)(O)C(O)C(C)O3)C(O)C(C)O2)C(O)C(C)O1", "note": "(stereo not given in full)", "growth": "5.87% (active)"}, {"molecule": "CC(C)(C)CC(C)(C)c1ccc(OCCO)cc1", "growth": "115%"}, {"molecule": "COC(=O)C1=COC(C)C2C[n+]3ccc4c([nH]c5ccccc54)c3CC12", "note": "(stereo not given)", "growth": "107% and 95.9%"}, {"molecule": "Cc1nc(N=C(N)N)nc2ccc3ccccc3c12", "growth": "-3.99% (active)"}, {"molecule": "OC(CN1CCCC2CCCCC21)c1cc2ccccc2c2ccccc12", "note": "(stereo not given)", "growth": "49.4%"}, {"molecule": "CCCCCCCCCCCCSC(=NC)NC", "growth": "52.8% and 95.6%"}, {"molecule": "O=c1ccn(C2CC(O)C(COC(c3ccccc3)(c3ccccc3)c3ccccc3)O2)c(=O)[nH]1", "note": "(stereo not given)", "growth": "87.5%"}, {"molecule": "CCCCCC(C)c1ccc(O)c(C)c1", "note": "(stereo not given)", "growth": "99.3%"}, {"molecule": "CCCC1CCC(=C2C(=O)CCC2=O)O1", "note": "(stereo not given)", "growth": "90.9% and 96.9%"}, {"molecule": "CCCCCCCCCCCCCCCCCCOCC(COP(=O)([O-])OCC[N+](C)(C)C)OC", "note": "(stereo not given)", "growth": "107%"}, {"molecule": "CC1=CC(C)=Nc2ccc(Cl)cc2N1", "growth": "102%"}, {"molecule": "COc1cccc2c1C(=O)c1c(O)c3c(c(O)c1C2=O)C[C@@](O)(C(=O)CO)C[C@@H]3OC1CC(N)C(O)C(C)O1", "note": "(stereo not given in full)", "growth": "13.9%"}, {"molecule": "CC(=O)Nc1cc(C)ccc1C", "growth": "96%"}, {"molecule": "O=C1C=C(O)c2ccccc2C1=O.[Ag]", "growth": "99%"}, {"molecule": "NC(=O)SCC(=O)NNc1ccccc1", "growth": "94.8%"}, {"molecule": "CCCCCCCCCCSC(=N)N", "growth": "88.7%"}]}, {"system": "NCI-H322M lung", "experiment": "NCI-60 one-dose screen, 48 h (100 = growth as untreated, 0 = no growth, -100 = all killed)", "settings": "100 µM", "description": "as §1, §2, §3, §4", "units": {"growth": "%"}, "values": [{"molecule": "O=c1ccn(C2CC(O)C(COC(c3ccccc3)(c3ccccc3)c3ccccc3)O2)c(=O)[nH]1", "note": "(stereo not given)", "growth": 68.8}]}]}
